VACV Venus inh: qHTS for Stage-Specific Inhibitors of Vaccinia Orthopoxvirus: Venus Reporter Primary qHTS; 330,000 tested, 0.46% active; Vaccinia virus Venus reporter expression, fluorescence; Potency, µM (doses to about 36.5 µM), without a hit: at the top dose activity change, negative = inhibition, hits mostly inhibitors; AID 720580, 2013; calls by dose curve; tested in A549 cells; further: potency means the concentration at half of the fitted maximal effect; nearly all actives have a fitted effect of over 30% in size
FMDV antiviral: High Throughput Screening for Foot and Mouth Disease Virus Antivirals. Potency, µM (highest dose often 57.9 µM), for the others: top-dose activity change, negative = inhibition, actives largely listed as inhibitors. 410,000 tested, 1.2% active. FMDV antiviral cell-based qHTS. AID 1159524, 2015; calls by dose curve; tested in HEK293T cells; further: read-out not given here; potency means the concentration at half of the fitted maximal effect; nearly all actives have a fitted effect of over 45% in size
Giardia FBPA inh: qHTS Assay for Inhibitors of Fructose-1,6-bisphosphate Aldolase from Giardia Lamblia; Potency, µM (top dose mostly 59.6 µM), for the others: at the top dose activity, negative = inhibition, usual class: inhibitors; A8B2U2; 290,000 tested, 0.71% active; purified Giardia FBPA; further: potency means the concentration at half of the fitted maximal effect; nearly all actives have a fitted effect of over 55% in size
Target sequence (A8B2U2 whole entry, looked up): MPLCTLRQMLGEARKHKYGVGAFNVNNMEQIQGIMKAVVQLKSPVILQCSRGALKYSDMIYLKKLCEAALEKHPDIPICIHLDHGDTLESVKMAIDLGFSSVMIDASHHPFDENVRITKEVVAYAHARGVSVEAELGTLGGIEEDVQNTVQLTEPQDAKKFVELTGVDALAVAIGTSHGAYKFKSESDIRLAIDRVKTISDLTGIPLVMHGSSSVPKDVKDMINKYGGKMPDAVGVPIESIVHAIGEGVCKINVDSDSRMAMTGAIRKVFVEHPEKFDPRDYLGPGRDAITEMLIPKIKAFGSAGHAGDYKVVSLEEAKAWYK
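Giardia FBPA (40 nM reagent) was preincubated 10 min at RT with compound (up to 57.5 uM final), then substrate plus GAPDH/TPI/NAD/arsenate coupling system with diaphorase/resazurin was added; resorufin fluorescence (525/598 nm) was read after 20 min.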
HCV inh: qHTS Assay for Inhibitors of Hepatitis C Virus (HCV) | Potency, µM (doses to about 41.8 µM), without a hit: at the top dose activity change, negative = inhibition, hits mostly inhibitors | 340,000 tested, 3.4% active | Huh7.5.1 HCVcc-Cre infection, luciferase reporter, 44 h; further: potency means the concentration at half of the fitted maximal effect
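1,000 cells/well; 4 h culture; + compound; + HCVcc-Cre (~0.5 moi); 44 h; luciferase substrate, RT 15 min; read 15 sec.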
HCMV antiviral: qHTS Assay for inhibitors of the human cytomegalovirus (HCMV); activity change, negative = inhibition, % at 57.5 µM; HFF cells, HCMV-luciferase reporter, 72 h; stronger effect = lower value; AID 1259415, 2018; 410,000 tested, 4.5% active; in the data active means activity change below about -60%; inconclusive means no clear call, values can overlap the other calls; inactive means above about -39%
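Human foreskin fibroblasts infected with luciferase-reporter HCMV at MOI 1 PFU/cell, compounds at two doses. Luciferase measured 72 h post infection; normalized to buffer-only basal and Salinomycin (10uM) controls.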
VACV mCherry inh: qHTS for Stage-Specific Inhibitors of Vaccinia Orthopoxvirus: mCherry Reporter Primary qHTS. Vaccinia virus mCherry reporter infection, fluorescence. Potency, µM (top dose mostly 36.5 µM), for inactives: at the top dose activity change, negative = inhibition, most hits filed as inhibitors. 310,000 tested, 0.63% active; calls by dose curve; tested in A549 cells; further: potency means the concentration at half of the fitted maximal effect; nearly all actives have a fitted effect of over 35% in size
* marks the source's active call; other numbers are inactive results; i = inactive; ? = inconclusive; / = not tested or not shown; + = active, no number; [ ] = dose if it differs, or a comment. This is a sample that favours compounds with a hit; in the whole collection about 7.5% have one here. Unless noted, the call rests on the fitted dose curve; in most records, active means well fitted curve in the direction sought with a large enough effect; inconclusive means small, poorly fitted or top-dose-only effect, or another doubt; inactive means no such curve, though single readings can be large; an effect the other way counts as inactive or inconclusive. On the % scale 0 is the no-effect control and ±100 the full control effect.

SMILES	VACV Venus inh	FMDV antiviral	Giardia FBPA inh	HCV inh	HCMV antiviral	VACV mCherry inh
C=CCN(c1ccccc1OC)S(=O)(=O)c1cccc(C(=O)OCC(=O)c2c(N)n(C)c(=O)n(C)c2=O)c1	?	39.8µM*	/	?	-70.5*	-16.9%
O=[N+]([O-])c1cc([N+](=O)[O-])c2cc3ccccc3nc2c1	-6.4%	28.2µM*	-12.6%	?	40.6	?
CC(=O)Nc1ccc(S(=O)(=O)N2CCC(C(=O)NCc3ccncc3)CC2)cc1	-16.1%	-4.3%	/	9.9%	-32.6	i
Cc1coc2cc3oc(=O)c(CCC(=O)NCc4ccccn4)c(C)c3cc12	2.0%	0.5%	8.9%	1µM*	-27.5	-1.0%
N#C/C(=C\c1coc2ccc(O)cc2c1=O)C(=O)Nc1nc2ccccc2s1	/	?	-19.7%	?	-73.1*	/
FC(F)Oc1ccc(-n2cc(-c3ccc(Cl)cc3)[n+]3c2CCCCC3)cc1	-13.5%	-14.6%	6.8%	-4.9%	-16.9	i
Cc1cc(C)n(-c2nc3ccccc3nc2N2CCN(C(=O)c3ccc(F)cc3)CC2)n1	-14.7%	-2.6%	3.0%	-0.6%	-79.5*	-19.0%
O=C(Nc1ccccc1)Nc1n[nH]c2nnc(-c3ccccc3)c(-c3ccccc3)c12	-11.2%	?	?	14.1µM*	7.6	-7.6%
NC(=O)c1ccsc1NC(=O)CSc1ccccc1F	-8.0%	/	-3.8%	-6.1%	-0.2	-1.8%
Cc1c(/C=C(\C#N)C(=O)Nc2cccc(Cl)c2)c2ccccc2n1Cc1ccccc1	10.9%	?	/	/	-11.8	-20.1%
CCOC(=O)C(NC(=O)c1ccccc1F)(Nc1cc(C)on1)C(F)(F)F (stereo not drawn)	-1.2%	-9.6%	-0.4%	10.7%	-94.1*	-8.7%
Cc1cc(C)nc(N/N=C/c2ccccc2)n1	/	43.1%	-1.1%	-4.6%	26.0	/
COc1ccccc1Oc1ccc(NC(=O)Cc2ccccc2)cc1	/	57.2%	/	?	4.1	/
Cc1ccc(C(=O)Nc2onc3c2CCCC3)cc1	-1.8%	8.91µM*	/	/	-74.9*	-10.3%
COc1ccc([N+](=O)[O-])cc1NCc1cccnc1	-8.7%	3.9%	-4.4%	7.94µM*	10.5	i
CC(=O)c1ccc(C2C=CC(O)C(CO)O2)cc1 (stereo not drawn)	/	/	-0.7%[12.9 µM]	/	/	/
CCOC(=O)c1c(C)[nH]c(C)c1C(=O)COC(=O)/C=C/c1ccc(OC(F)F)cc1	?	?	-11.5%	31.6µM*	-4.0	-22.5%
CCc1ccc(NC(=O)c2cc(=O)c3ccc(C)c(C)c3o2)cc1	-27.6%	-12.9%	/	/	6.5	i
O=C(Nc1cc(C(F)(F)F)cc(C(F)(F)F)c1)Nc1cnn(-c2ccc([N+](=O)[O-])cc2)c1C(F)(F)F	-13.4%	-47.6%	1.2%	?	-26.0	i
CCOC(=O)c1ccc(NC(=O)Nc2ncc(Cl)cc2Cl)cc1	/	/	-15.5%	/	/	/
CC(=O)NC(=S)Nc1ccc(S(=O)(=O)N(C)Cc2ccccc2)cc1	-9.9%	22.4µM*	5.2%	-23.1%	-16.9	-11.0%
COc1ccc(C)cc1S(=O)(=O)N1CCCC(C(=O)N2CCN(c3ccccc3)CC2)C1 (stereo not drawn)	/	?	-4.8%	?	-69.0*	/
C#CCN(Cc1ccc(OC)cc1)S(=O)(=O)C=C	28.2µM*	/	/	/	/	?
NC(=O)c1ccsc1NC(=O)CSc1nnc(Nc2ccccc2)s1	/	?	-11.0%	?	-63.1*	/
CSc1ccc(/C=C/C(=O)c2ccc(NC(C)=O)cc2)cc1	-9.5%	0.0%	2.4%	-25.3%	53.6	/
SMILES	VACV Venus inh	FMDV antiviral	Giardia FBPA inh	HCV inh	HCMV antiviral	VACV mCherry inh
c1ccc(-n2cc(CN3CCCC(CN4CCCC4)C3)c(-c3ccc4c(c3)OCO4)n2)cc1 (stereo not drawn)	-24.2%	-8.4%	2.8%	12.6µM*	?	-21.5%
O=C(NC1CC1)c1ccc2c(c1)ncn2C1CCCC1	-8.6%	60.7%	-2.3%	2.9%	-8.0	-2.0%
COc1cccc(CN2CCC(n3cc(C(=O)NC4CCCC4)nn3)CC2)c1O	-0.8%	-17.1%	/	/	/	-4.1%
COc1cc(NS(=O)(=O)c2ccc3c(c2)oc(=O)n3C)cc(OC)c1OC	-25.8%	-23.9%	1.0%	10µM*	?	?
O=C(COc1ccc(Br)cc1CNCCCN1CCOCC1)Nc1ccccc1	-16.8%	-8.8%	-6.2%	?	-9.9	i
Cc1cc(NC(=O)CCCSc2nc(-c3ccco3)cc(C(F)(F)F)n2)n(-c2ccccc2)n1	-25.5%	?	6.8%	11.2µM*	-6.0	-17.5%
Cc1ccc(/C=C2\C(=O)NC(=S)N(c3ccccc3F)C2=O)s1	i	?	-10.0%	?	-101.2*	466.3%
Cc1noc(C)c1COC(=O)c1cccc(S(=O)(=O)N2c3ccccc3CC2C)c1 (stereo not drawn)	?	?	-4.0%	11.2µM*	-2.7	?
COc1ccc(NC(=O)CC2SC(=O)NC2=O)cc1 (stereo not drawn)	2.5%	-8.9%	-2.5%	2.6%	-66.8*	-10.1%
C[C@H](NC(=O)[C@H]1N2C(=O)c3ccccc3C2SC1(C)C)C(=O)N1CCC[C@H]1CO (stereo partly drawn)	-1.9%	-11.6%	-21.6%	9.8%	-12.8	-5.8%
c1ccc(-c2cc(-c3ccncc3)nc3ccc4ccccc4c23)cc1	-4.3%	?	-8.9%	10µM*	-29.3	-17.8%
CC(=O)Nc1nnc(S(=O)(=O)N2CCN(c3ccc([N+](=O)[O-])cc3Cl)CC2)s1	-12.4%	-16.3%	/	13.7%	-24.6	?
COc1ccccc1CNS(=O)(=O)c1ccc(-c2cc(C(F)(F)F)on2)s1	-15.7%	-22.4%	/	/	-30.2	-10.3%
Cc1nc(-c2ccc(NC(=O)C3CC3)cc2)cs1	-9.5%	45.9%	1.8%	2.0%	-4.4	-3.0%
COc1ccc(Oc2ncc3ncc(=O)n(Cc4cccs4)c3n2)cc1	/	?	-16.1%	/	/	/
COc1ccc(/C=C/C(=O)CC(=O)/C=C/c2cccc(O)c2OC)cc1O	-11.3%[60.7 µM]	-3.2%	-19.3%	/	/	-19.4%[60.7 µM]
Cn1c2ccccc2c(=O)c2c(=O)n(C3CCCCC3)c(-c3cccs3)nc21	/	-26.4%	12.2%	10µM*	?	/
Cc1cccc(-c2cc(C(=O)Nc3ccc4c(c3)OCCO4)c3ccccc3n2)c1	-5.1%	0.0%	-3.9%	?	-36.6	/
O=C(c1ccc2nc(-c3ccco3)c(-c3ccco3)nc2c1)N1CCC2(CC1)OCCO2	/	21.7%	7.08µM*	7.2%	/	/
O=C(C1=C[C@@H](c2ccc(Br)cc2)C[C@@H](OCc2ccc(CO)cc2)O1)N1CCN(Cc2ccccc2)CC1	?	?	-17.6%	?	/	?
COc1ccc(CSC2=CS(=O)(=O)c3ccccc3N2)cc1	-25.8%	3.6%	8.6%	-12.6%	-61.7*	-33.8%
